# Data reported in the supplement of paper PMC10981050.
# Structures can show the parent of a compound that is named as a salt.
# System: OCI-AML2
# Test: cell viability relative to vehicle control; higher = less cytotoxic
# Details: 10 µM; SRSF2 genotype: wt/wt
# Procedure, shortened: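 Four leukaemia lines, as CRISPR-edited mutant clones and isogenic wild-type clones, were tested against Selleck bioactive, kinase and epigenetic probe libraries after removal of identity-inconsistent compounds. Cells were exposed to a single 10 µM dose for 48 h, and CellTiter-Glo luminescence was then read. Viability was calculated relative to the on-plate vehicle control.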
row,Compound,cell viability [%]
1,C=CC(=O)Nc1cc(Nc2nccc(-c3cn(C)c4ccccc34)n2)c(OC)cc1N(C)CCN(C)C,0.41
2,CC(=O)Oc1c(C)c(C)c2c(c1C)CCC(C)(CCC[C@H](C)CCC[C@H](C)CCCC(C)C)O2 (some centres not stated) [Vitamin E Acetate],94.2
3,C=CC(=O)Nc1ccc2ncnc(Nc3cccc(Br)c3)c2c1,50.9
4,CC1(C)O[C@H]1COc1c2ccoc2cc2oc(=O)ccc12 [Oxypeucedanin],93.4
5,Cc1nc2ccc(NC(=O)Nc3ccnc4cccnc34)cc2o1,96.4
6,O=C(COc1ccc(C(=O)c2ccccc2)cc1)NC1CCN(Cc2ccccc2)CC1 [Adiporon],47.3
7,CS(=O)(=O)Nc1cc2occ(NC=O)c(=O)c2cc1Oc1ccccc1 [Iguratimod],123
8,Cc1ccnc(NS(=O)(=O)c2ccc(N)cc2)n1 [Sulfamerazine],89.9
9,CC(=CCNc1ncnc2nc[nH]c12)CO [Trans-Zeatin],97.4
10,CCCC(CCC)C(=O)O [Valproic acid sodium salt (Sodium valproate)],95.9
11,C[C@]1(COc2ccc(N3CCC(Oc4ccc(OC(F)(F)F)cc4)CC3)cc2)Cn2cc([N+](=O)[O-])nc2O1 [Delamanid],88.6
12,COc1ccc(CCC(=O)Nc2nc3ccc(Cl)cc3s2)cc1OC,87.5
